Assay results: PubChem BioAssay (EPA / NIEHS)
Where “and” joins values, the source holds several entries; their conditions need not be identical. Identical values can stand only once. Inconclusive results are not listed. A structure can be active in one record and inactive in another. Calls of active or inactive are those of the source. The calls were made as follows, unless noted: active = hit-call score of the fitted dose curve at least 0.9, where 1 is the maximum; inactive = score below 0.9.

Key:
[1] = molecular target: human Vitamin D Receptor (VDR), VDR (gene 7421) (UniProt P11473); assay: ATG_VDR_TRANS: Attagene TRANS-FACTORIAL HepG2 Assay for human Vitamin D Receptor (VDR) (AID 2283022; active = hit-call score of the fitted dose curve at least 0.9, where 1 is the maximum)
Sequence of human Vitamin D Receptor (VDR), VDR (gene 7421) (P11473 whole entry, looked up, the tested form may be a part): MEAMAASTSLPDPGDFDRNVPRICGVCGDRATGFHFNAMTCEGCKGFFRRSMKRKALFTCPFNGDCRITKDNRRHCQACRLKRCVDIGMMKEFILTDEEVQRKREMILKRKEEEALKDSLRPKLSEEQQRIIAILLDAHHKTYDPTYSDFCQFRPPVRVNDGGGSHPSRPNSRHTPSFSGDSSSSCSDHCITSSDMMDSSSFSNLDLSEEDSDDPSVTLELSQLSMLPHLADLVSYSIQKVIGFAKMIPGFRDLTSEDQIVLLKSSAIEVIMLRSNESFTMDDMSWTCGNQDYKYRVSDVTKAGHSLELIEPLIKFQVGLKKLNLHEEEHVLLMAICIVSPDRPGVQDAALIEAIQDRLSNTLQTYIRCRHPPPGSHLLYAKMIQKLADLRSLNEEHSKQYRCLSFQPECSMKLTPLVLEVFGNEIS
How it was run: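 Fluorescence of labelled reporter cDNA fragments, resolved by capillary electrophoresis, gives mRNA induction after 24 h treatment of HepG2 cells carrying transfected Gal4-fusion reporter units. Activity is fitted in the positive direction with DMSO as baseline.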

[2] = read-out: Monokine induced gamma interferon (MIG), CXCL9 (gene 4283); assay: BSK_3C_MIG: BioMAP Diversity Plus: 3C Assay for Monokine induced gamma interferon (MIG) Biomarker Activity (AID 2283021); settings: primary human endothelial cells (HUVEC); actives raise or lower the signal;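 as to AC50: MIG protein level measured by immunoassay in the treated endothelial cultures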
How it was run: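 ELISA measurement of MIG in human umbilical vein endothelial cells 24 h after treatment. Cytotoxicity tracked by SRB staining in parallel cultures; gain or loss of signal fitted relative to DMSO.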

[3] = BSK_3C_SRB: Viability Assessment in the BioMAP Diversity Plus: 3C Assay (AID 2283023); settings: primary human endothelial cells (HUVEC);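 also: fitted both ways against DMSO so a hit may be signal rise or drop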
How it was run: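 Cells were dosed with chemical, cultured 24 h, fixed with 10% TCA, stained with 0.1% SRB and read at 560 nm. Human umbilical vein endothelium was used; DMSO served as negative control and baseline.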

[4] = read-out: Matrix Metallopeptidase 1 (MMP1), MMP1 (gene 4312); assay: BSK_BE3C_MMP1: BioMAP Diversity Plus: BE3C Assay for Matrix Metallopeptidase 1 (MMP1) Biomarker Activity (AID 2283024); settings: primary human bronchial epithelial cells; actives raise or lower the signal
How it was run: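 ELISA measurement of MMP-1 after 24 h compound exposure of primary human bronchial epithelial cells. Changes in either direction fitted relative to DMSO; parallel SRB staining checked overt cytotoxicity.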

[5] = BSK_3C_Vis: BioMAP Diversity Plus: 3C Assay for Morphology Visualization (AID 2283025); settings: primary human endothelial cells (HUVEC);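 also: fitted both ways so gain or loss versus DMSO counts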;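 as to AC50: light microscopy image of cell morphology used as background control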
How it was run: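 Light-microscopy visualization of HUVEC cultures at 24 h post-treatment, with DMSO as baseline for bidirectional fitting.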

[6] = read-out: Pselectin, SELP (gene 6403); assay: BSK_4H_Pselectin: BioMAP Diversity Plus: 4H Assay for Pselectin Biomarker Activity (AID 2283026); settings: primary human endothelial cells (HUVEC); actives raise or lower the signal
How it was run: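 ELISA of surface P-selectin on HUVEC, 24 h after dosing, with parallel SRB staining (0.1% after 10% TCA fixation, 560 nm) for overt cytotoxicity. Activity fitted in both directions relative to DMSO.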

[7] = BSK_4H_SRB: Viability Assessment in the BioMAP Diversity Plus: 4H Assay (AID 2283027); settings: primary human endothelial cells (HUVEC);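 also: cells exposed to compound for 24 h before staining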;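 as to AC50: curves fitted both ways versus DMSO so AC50 may be loss or gain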
How it was run: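 Cytotoxicity read-out in primary human endothelial cells: after 24 h compound exposure, cells were TCA-fixed (10%), stained with 0.1% SRB and absorbance taken at 560 nm. Values fitted in both directions relative to DMSO.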

[8] = BSK_BE3C_SRB: Viability Assessment in the BioMAP Diversity Plus: BE3C Assay (AID 2283028); settings: primary human bronchial epithelial cells;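 as to AC50: fitted both ways so AC50 may mark signal gain or loss versus DMSO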
How it was run: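 Overt cytotoxicity was assessed as total protein in confluent human primary bronchial epithelial cultures 24 h after chemical addition, using 0.1% sulforhodamine B staining read at 560 nm.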

[9] = read-out: Vascular endothelial growth factor receptor 2 (Homo sapiens) (UniProt P35968); assay: BSK_4H_VEGFRII: BioMAP Diversity Plus: 4H Assay for Vascular endothelial growth factor receptor 2 (VEGFR2) Biomarker Activity (AID 2283031); settings: primary human endothelial cells (HUVEC); actives raise or lower the signal;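 as to AC50: cell-surface VEGFR2 protein level quantified by ELISA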
How it was run: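 VEGFRII levels on human vascular endothelial primary cells were determined by ELISA at 24 hours post-dosing, with gain- or loss-of-signal fitted against DMSO controls.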

[10] = read-out: Human Leukocyte Antigen - DR isotype (HLADR), HLA-DRA (gene 3122); assay: BSK_BE3C_HLADR: BioMAP Diversity Plus: BE3C Assay for Human Leukocyte Antigen - DR isotype (HLADR) Biomarker Activity (AID 2283032); settings: primary human bronchial epithelial cells; actives raise or lower the signal
How it was run: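 Cell-surface HLA-DR ELISA readout at 24 h after dosing in the BE3C primary human lung bronchial epithelial system; gain or loss of signal against DMSO, with parallel sulforhodamine B staining of total protein for overt cytotoxicity.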

[11] = read-out: Vascular cell adhesion molecule 1 (VCAM1), VCAM1 (gene 7412); assay: BSK_4H_VCAM1: BioMAP Diversity Plus: 4H Assay for Vascular cell adhesion molecule 1 (VCAM1) Biomarker Activity (AID 2283033); settings: primary human endothelial cells (HUVEC); actives raise or lower the signal
How it was run: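 VCAM-1 ELISA read 24 h after chemical dosing of HUVEC in the BioMAP 4H system, with gain or loss of signal fitted relative to DMSO. Parallel SRB staining (560 nm) checked overt cytotoxicity.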

[12] = read-out: Interferon-gamma inducible Protein 10 (IP10), CXCL10 (gene 3627); assay: BSK_BE3C_IP10: BioMAP Diversity Plus: BE3C Assay for Interferon-gamma inducible Protein 10 (IP10) Biomarker Activity (AID 2283034); settings: primary human bronchial epithelial cells; actives raise or lower the signal
How it was run: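 IP-10 quantified by ELISA in human primary bronchial epithelial cell cultures at 24 hours post-dosing. Gain or loss of signal fitted relative to DMSO; parallel SRB staining assessed overt cytotoxicity.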

[13] = read-out: Monokine induced gamma interferon (MIG), CXCL9 (gene 4283); assay: BSK_BE3C_MIG: BioMAP Diversity Plus: BE3C Assay for Monokine induced gamma interferon (MIG) Biomarker Activity (AID 2283035); settings: primary human bronchial epithelial cells; actives raise or lower the signal
How it was run: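 ELISA quantified MIG after 24 h exposure of primary bronchial epithelial cultures, analysed in both directions relative to DMSO. Cytotoxicity tracked in parallel cultures by sulforhodamine B staining.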

[14] = read-out: Plasminogen activator inhibitor-1 (PAI1), SERPINE1 (gene 5054); assay: BSK_BE3C_PAI1: BioMAP Diversity Plus: BE3C Assay for Plasminogen activator inhibitor-1 (PAI1) Biomarker Activity (AID 2283037); settings: primary human bronchial epithelial cells; actives raise or lower the signal
How it was run: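 PAI-1 was measured by ELISA in human primary bronchial epithelial cultures 24 h after chemical dosing, with cytotoxicity checked by SRB total-protein staining in parallel cultures. Activity was fitted in both directions relative to DMSO.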

[15] = read-out: urokinase plasminogen activator (uPA), PLAU (gene 5328); assay: BSK_BE3C_uPA: BioMAP Diversity Plus: BE3C Assay for urokinase plasminogen activator (uPA) Biomarker Activity (AID 2283038); settings: primary human bronchial epithelial cells; actives raise or lower the signal
How it was run: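 Measured by ELISA: uPA from human primary bronchial epithelial cells 24 h after chemical treatment. Values derive from bidirectional curve fitting with DMSO serving as negative control. Total protein by SRB staining in parallel wells flagged overt cytotoxicity.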

[16] = read-out: Urokinase-type plasminogen activator receptor (uPAR), PLAUR (gene 5329); assay: BSK_BE3C_uPAR: BioMAP Diversity Plus: BE3C Assay for Urokinase-type plasminogen activator receptor (uPAR) Biomarker Activity (AID 2283039); settings: primary human bronchial epithelial cells; actives raise or lower the signal
How it was run: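 uPAR levels were measured by ELISA after 24 h compound treatment of primary human bronchial epithelial cells, fitted in both directions relative to DMSO. Parallel SRB staining served as the cytotoxicity read-out.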

[17] = read-out: Interleukin-6 (IL6), IL6 (gene 3569); assay: BSK_CASM3C_IL6: BioMAP Diversity Plus: CASM3C Assay for Interleukin-6 (IL6) Biomarker Activity for (AID 2283040); settings: primary human coronary artery smooth muscle cells; actives raise or lower the signal
[18] = read-out: Transforming growth factor beta 1 (TGFb1), TGFB1 (gene 7040); assay: BSK_BE3C_TGFb1: BioMAP Diversity Plus: BE3C Assay for Transforming growth factor beta 1 (TGFb1) Biomarker Activity (AID 2283036); settings: primary human bronchial epithelial cells; actives raise or lower the signal
How it was run: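 ELISA readout of TGF-b1 from human lung bronchial epithelial primary cells, taken 24 h post-treatment. Gain or loss of signal fitted relative to DMSO baseline, with parallel SRB staining for overt cytotoxicity.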

[19] = read-out: Urokinase-type plasminogen activator receptor (uPAR), PLAUR (gene 5329); assay: BSK_4H_uPAR: BioMAP Diversity Plus: 4H Assay for Urokinase-type plasminogen activator receptor (uPAR) Biomarker Activity (AID 2283030); settings: primary human endothelial cells (HUVEC); actives raise or lower the signal
How it was run: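 Chemicals are dosed onto human vascular endothelial primary cells (umbilical vein). After 24 h, uPAR is read by ELISA. Gain or loss of signal is fitted relative to DMSO.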

Measured: AC50

O=C1OC2(c3ccccc31)c1cc(Br)c(O)c(Br)c1Oc1c2cc(Br)c(O)c1Br
inactive: [1]

OC1CCC(C2CCCCC2)CC1 (configuration not stated)
not listed: [1] | [18] | [19]
inactive: all other assays above

CCCCCCCCCCCCCCCS(=O)(=O)Oc1ccccc1
not listed: [1] | [19]
inactive: all other assays above

FC(F)(I)C(F)(F)C(F)(F)C(F)(F)C(F)(F)C(F)(F)I
active: [6] 14.6 µM [middle of 5 runs] | [8] 23.6 µM [middle of 5 runs] | [9] 55.1 µM and 7.3 µM | [13] 45.1 µM [middle of 5 runs] | [14] 24.9 µM [middle of 5 runs] | [15] 40.3 µM [middle of 5 runs] | [16] 43.5 µM [middle of 5 runs] | [17] 35.9 µM [middle of 5 runs]
inactive: [9]

CCCCCCCCCCCCCC[N+](C)(C)C
active: [2] 8.96 µM | [3] 1.38 µM | [4] 5.8 µM | [5] 3.02 µM | [6] 1.95 µM | [7] 5.31 µM | [8] 5.28 µM | [10] 3.18 µM | [11] 2.83 µM | [12] 3.88 µM | [13] 8.17 µM | [14] 2.63 µM | [15] 4.85 µM | [16] 4.06 µM | [17] 9.39 µM
inactive: [9]

CC[C@H](c1ccc(O)cc1)[C@@H](CC)c1ccc(O)cc1
inactive: [9] | [17]
active: [2] 37.4 µM | [3] 27.9 µM | [4] 38 µM | [5] 22.3 µM | [6] 20.3 µM | [7] 30.6 µM | [8] 35.8 µM | [19] 26 µM | [10] 19.1 µM | [11] 30.7 µM | [12] 20.1 µM | [13] 34.5 µM | [14] 22.9 µM | [15] 37.2 µM | [16] 37.8 µM

NCC(F)(F)C(F)(F)C(F)(F)C(F)(F)C(F)(F)C(F)(F)C(F)(F)F
inactive: [2] | [3] | [4] | [6] | [7] | [8] | [9] | [10] | [11] | [12] | [13] | [14] | [15] | [16] | [17]
active: [9] 7.22 µM

CCCCCCCCOC(=O)CCCCCCCCC(=O)OCCCCCCCC
not listed: [1] | [12] | [18] | [19]
inactive: all other assays above

C#C[C@]1(O)CC[C@H]2[C@@H]3CCC4=CC(=O)CC[C@@H]4[C@H]3CC[C@@]21C
active: [3] 5.17 µM | [7] 17.1 µM | [9] 20 µM
not listed: [1] | [12] | [19]
inactive: all other assays above

O=C(OCCOCCOC(=O)c1ccccc1)c1ccccc1
not listed: [1] | [12] | [18] | [19]
inactive: all other assays above

NC(=O)N1C(=O)C(C(=O)c2cc(Cl)cs2)c2cc(F)c(Cl)cc21 (configuration not stated)
inactive: [2] | [9] | [17]
active: [3] 14 µM | [4] 2.77 µM | [5] 37.5 µM | [6] 11.4 µM | [7] 15.2 µM | [8] 9.99 µM | [10] 2.85 µM | [11] 24.5 µM | [13] 9.59 µM | [18] 2.88 µM | [14] 3.15 µM | [15] 6.91 µM | [16] 6.27 µM

CN1CCN(c2ccccc2/C=C2\SCCN(c3ccc(Cl)c(Cl)c3)C2=O)CC1
active: [3] 16.3 µM | [4] 32 µM | [5] 13.9 µM | [6] 6.28 µM | [7] 15 µM | [8] 33.3 µM | [10] 25.7 µM | [14] 33.3 µM | [15] 30.4 µM
inactive: [2] | [9] | [11] | [17]

CCN(CC)CCNc1ccc(CNC=O)c2sc3ccc(OC)cc3c(=O)c12
active: [3] 17.7 µM | [4] 20 µM | [5] 14.4 µM | [6] 14.3 µM | [7] 25.4 µM | [9] 20 µM | [10] 11 µM | [11] 30.7 µM | [14] 1.61 µM | [15] 20 µM | [16] 12.9 µM | [17] 20 µM
inactive: [8] | [13] | [18]
